Source: PubChem (National Center for Advancing Translational Sciences (NCATS))
FLuc modulator: inhibits or activates purified firefly luciferase, miR-21 counter-screen | Potency, µM (titrated, usually from 57.5 µM), without a hit: at the highest dose activity change, negative = inhibition, hits mostly inhibitors | P08659 | AID 588342 | 360,000 tested, 6.9% active | purified FLuc, Km substrates, luminescence inhibition;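 note: plate controls were vehicle for no effect and reference inhibitor for full effect; nearly all actives have a fitted effect of over 55% in size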
Target sequence (P08659 whole entry, looked up): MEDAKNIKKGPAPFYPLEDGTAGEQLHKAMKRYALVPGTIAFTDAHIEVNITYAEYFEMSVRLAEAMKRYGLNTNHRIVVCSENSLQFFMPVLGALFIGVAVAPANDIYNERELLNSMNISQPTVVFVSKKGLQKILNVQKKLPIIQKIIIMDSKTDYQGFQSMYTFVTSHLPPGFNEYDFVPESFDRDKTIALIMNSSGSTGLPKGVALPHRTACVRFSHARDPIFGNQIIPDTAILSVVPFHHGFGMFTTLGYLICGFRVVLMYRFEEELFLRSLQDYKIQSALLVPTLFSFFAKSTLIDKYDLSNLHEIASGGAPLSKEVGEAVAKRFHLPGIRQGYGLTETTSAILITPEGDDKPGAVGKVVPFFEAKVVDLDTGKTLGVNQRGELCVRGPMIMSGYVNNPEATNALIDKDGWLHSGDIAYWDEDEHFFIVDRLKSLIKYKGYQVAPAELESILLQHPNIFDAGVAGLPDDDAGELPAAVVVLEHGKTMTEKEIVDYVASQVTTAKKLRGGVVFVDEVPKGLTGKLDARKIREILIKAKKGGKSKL
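Purified P. pyralis luciferase, 10 nM final, with Km-level 10 uM D-luciferin and 10 uM ATP in 50 mM Tris acetate pH 7.5, 10 mM Mg acetate, 0.01% Tween-20, 0.05% BSA; 6-point qHTS titration about 60 µM downward; luminescence read.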
NPC1 prom act: NPC1 promoter activation | Huh7 NPC1 promoter luciferase reporter, 24 h | Potency, µM (highest dose often 9.22 µM), without a hit: top-dose activation, actives largely listed as activators | 320,000 tested, 2.4% active | AID 485313; note: % of control where 0% means no effect; nearly all actives have a fitted effect of over 60% in size
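In 1536-well qHTS, Huh7 cells harboring an NPC1 promoter–luciferase construct received compound for 24 h; activation was quantified by luminescence following luciferase reagent addition.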
Rab9 promoter act: Rab9 promoter activation | AID 485297 | Potency, µM (highest dose often 9.22 µM), for inactives: at the highest dose activation, negative = inhibition, most hits filed as activators | Huh7 Rab9 promoter-luciferase reporter, luminescence, 24 h | 320,000 tested, 2.8% active; note: % of control where 0% means no effect; nearly all actives have a fitted effect of over 60% in size
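Luminescence from Amplite-detected luciferase (10 minutes, ambient) reports Rab9 promoter activation. Before that, stable Rab9-luciferase Huh7 cells (1500/well, reduced-serum OP-MEM I plus 10% FBS) were exposed to compound for 24 hours at 37C.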
ELG1 genotoxic: induces genotoxicity in HEK293T cells with luciferase-tagged ELG1; HEK293T ELG1-luciferase reporter, luminescence, 16 h; Potency, µM (highest dose often 46 µM), for the others: top-dose activity change, positive = activation, actives largely listed as activators; 330,000 tested, 1.3% active; note: % of control where 0% means no effect; nearly all actives have a fitted effect of over 60% in size
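Cells (2,000/well) expressing the ELG1-luciferase fusion are dosed by pin tool and kept 16 hr at 37 °C, 5% CO2. Signal comes from ONE-Glo luciferase reagent after 30 min at room temperature.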
SMN2 splice up: enhancers of SMN2 splice variant expression; Potency, µM (highest dose often 46.1 µM), for the others: top-dose activity change, positive = activation, hits mostly activators; HEK293 SMN2-luciferase splicing reporter, luminescence, 30-36 h; AID 1458; 210,000 tested, 2.8% active; note: % of control where 0% means no effect; nearly all actives have a fitted effect of over 55% in size
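HEK293 cells carry an SMN2 […]–luciferase reporter in which exon 7 inclusion puts luciferase in frame. Cells were plated 10-12 h before compound addition, then incubated 30-36 h at 37C. ONE-Glo luminescence was read; sodium butyrate at 4.5 mM final served as control.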
* hit, by the source's call; ? = inconclusive; . = no result shown; ! = repeats disagree; [ ] = dose if it differs, or a comment. The list is not random: actives were taken first. Their share in the collection is about 7.4%. Calls come from the whole dose curve; as a rule, active = well fitted curve in the direction sought with a large enough effect; inconclusive = small, poorly fitted or top-dose-only effect, or another doubt; inactive = no such curve, though single readings can be large; an effect the other way counts as inactive or inconclusive. Potency is the fitted concentration of half-maximal effect.

SMILES	FLuc modulator	NPC1 prom act	Rab9 promoter act	ELG1 genotoxic	SMN2 splice up
COc1cccc(/C=N/Nc2nc(C)cc(=O)[nH]2)c1OC	?	25.9%	14.5%	10.2%	.
O=C(/C=C/c1ccccc1)NCCOc1ccccc1	23.9µM*	27.5%	?	?	?
Cc1ccnc(NC(=O)Nc2ccc(Br)cc2Cl)c1	0.477µM*	1µM*	0.631µM*	?	2.24µM*
O=C(O)COc1ccc(C(=O)c2ccccc2)cc1	?	-1.5%	-6.0%	0.2%	.
CCOc1cccc(C(=O)NC(=S)Nc2ccc3c(c2)OCCO3)c1	8.49µM*	20.4%	?	?	30.3%
Cc1ccc(C(=O)NNC(=O)c2ccccc2)cc1S(=O)(=O)N1CCCCC1	21.3µM*	0.5%	-5.1%	2.8%	.
COc1ccccc1CN1CCC2(CC1)CCN(S(=O)(=O)c1ccccc1)CC2	.	.	.	.	-16.0%
Nc1ccc(CCc2nc3ccccc3o2)cc1	2.69µM*	2.51µM*	1.58µM*	2.91µM*	12.6µM*
N#Cc1c(CSCC(=O)O)cc(=O)n2c1[nH]c1ccccc12	?	-1.9%	-2.8%	-1.2%	.
COC(=O)C1=C(CSc2nncn2C)NC(=O)NC1c1cc(C)ccc1C (stereo not drawn)	-0.1%	-3.5%	-5.1%	-2.1%	17.3%
CC(C)c1ccc2oc(-c3ccc(N)cc3)nc2c1	0.19µM*	0.562µM*	0.562µM*	?	.
O=C(O)c1cccc(NC(=O)C2C3C=CC(C3)C2C(=O)OCC(F)(F)C(F)F)c1 (stereo not drawn)	16.9µM*	-2.3%	4.9%	5.8%	-6.7%
Cc1ccccc1/C=C(\C#N)c1nc(-c2ccc(Cl)cc2)cs1	?	.	.	.	-7.4%
CNC(CC(=O)O)C(=O)O (stereo not drawn)	.	.	.	.	-4.0%
CC(C)NC(=O)c1ccccc1-c1nc(-c2ccccc2Cl)no1	15.1µM*	2.2%	4.1%	0.4%	.
CCOC(=O)N1CCN(C(=O)CN(c2ccc(C)cc2C)S(=O)(=O)c2ccccc2)CC1	-2.7%	.	.	.	6.5%
CC1CCN(c2ccc(NC(=O)c3ccc(Br)o3)cc2)CC1	1.9µM*	1µM*	1µM*	1.46µM*	.
CCOC(=O)c1cn2ccc(C)cc2n1	?	23.2%	26.8%	?	.
Cc1ccc(NC(=O)Cn2nc(N3CCN(c4ccccc4)CC3)ccc2=O)cc1F	-4.8%	.	.	.	.
N/C(=N\OC(=O)C1CCCCC1)c1ccncc1	?	2.5%	-3.4%	9.8%	.
CCOc1ccc(CN2CCN(S(=O)(=O)c3ccc(Cl)cc3)CC2)cc1	-5.6%	.	.	.	-24.9%
CN(C)c1ccc(CNC(=O)CCn2c(=O)c3cccn3c3ccc(F)cc32)cc1	0.2%	.	.	.	.
C/C=C/C1=CC2=CC(=O)C(C)(OC(=O)c3c(C)cc(O)cc3O)C(=O)C2=CO1 (stereo not drawn)	.	.	.	.	4.0%
CCOC(=O)C1CCCN(C(=O)c2cc(-c3ccco3)nc3ccccc23)C1 (stereo not drawn)	.	.	.	2.2%	.
COc1ccc(-n2c(C)cc(C(=O)Cn3nc(C(=O)O)c4ccccc4c3=O)c2C)cc1	23.9µM*	-0.8%	1.2%	-2.3%	-27.8%
SMILES	FLuc modulator	NPC1 prom act	Rab9 promoter act	ELG1 genotoxic	SMN2 splice up
CC(C)c1ccc2c(c1)CC[C@H]1[C@@](C)(CN)CCC[C@@]21C	.	.	.	.	-6.2%[9.22 µM]
Cc1cc(O)c(C(C)C)cc1CN1CCCCC1	.	.	.	.	-10.6%[9.22 µM]
O=C(Nc1cccc(Cl)c1)N1CCN(Cc2ccccc2)CC1	15.1µM*	?	?	20.6µM*	10µM*
Cc1ccc(CSc2nnc(-c3cccc4ccccc34)o2)cc1	.	.	.	3.1%	.
COc1ccc(S(=O)(=O)Nc2ccc3c(c2)n(C)c(=O)n3C)cc1OC	1.9%	2.1%	0.9%	?	.
Fc1ccc(F)c(C2=NNC(=Nc3ccccc3F)SC2)c1	12µM*	?	29.6%	?	-21.8%
CCOc1ccc(C2C(C(N)=O)=C(C)Nc3nc(SCc4ccccc4)nn32)cc1 (stereo not drawn)	-7.0%	.	.	.	2.7%
